# From PubChem BioAssay
# Values joined by “and” are separate entries in the source; they are usually repeats but may differ in a detail not shown here. Equal entries are not always repeated. Inconclusive results are not listed. For some assays here: Results with a measured potency or affinity are listed apart. Where a structure was tested more than once in an assay, its records may differ in their call. Active and inactive are the calls of the source.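 Rule for the calls, unless noted: active = compounds whose cell count with miR-34 switched on is under 0.7 times the count with it off; inactive = the rest.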
# Tests used:
# [1] = liver-stage malaria parasite load reduction – cell-based, known kinase inhibitor set, luminescence, hepatoma host viability (AID 624392; call rule not given here;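 note: infected cells incubated roughly two days before readout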); conditions: Plasmodium liver stage in hepatoma cells, luciferase luminescence, concentration not given here; liver cell % of control: measured here: host liver cell viability; parasite % of control: stronger effect = lower value
# [2] = viability loss with induced miR-34 in A549 – imaging, A549 dox-inducible miR-34, nuclei and caspase counts, primary screen (AID 1347080); conditions: A549 miR-34 inducible, Hoechst nuclei count, 48 h
# [3] = MELAS cybrid and Rieske KO viability enhancers – cell-based, MELAS cybrids, Rieske KO mouse fibroblasts, CellTiter-Glo, primary screen (AID 1508586;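 active = mean z-score across replicates of 1.96 or higher in either the MELAS or the Rieske mutant cell line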;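 note: z relative to plate mean and SD of compound and empty wells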); conditions: low glucose
# [4] = target: ATP-dependent translocase ABCB1 (Homo sapiens) (UniProt P08183); experiment: P-glycoprotein substrate transport blockade – cell-based (AID 377; in the data active = fluorescence slope change above about 50%); conditions: MDR1-expressing cells, fluorescent substrate accumulation slope; stronger effect = higher value; concentration not given here
# [5] = P. berghei load reduction in hepatocytes – cell-based, HepG2, luciferase luminescence, HepG2 viability, primary screen (AID 624349; in the data active = parasite load remaining mostly below about 12%, no sharp cut-off; inactive = mostly above about 10%;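 note: 100% = mean of DMSO negative control wells on the same plate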); conditions: P. berghei liver stage in HepG2, luciferase luminescence, concentration not given here; parasite load remaining: stronger effect = lower value; viability: measured here: HepG2 viability without parasites
# [6] = target: NAD(+) hydrolase SARM1 (Homo sapiens) (UniProt Q6SZW1); experiment: blocking NAD cleavage by SARM1 SAM-TIR – cell lysate, NAD-Glo luminescence (AID 1508614;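 active = compound whose remaining NAD level is above about 45 nM, limit read from the data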;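 note: higher remaining NAD means stronger inhibition of SARM1 NADase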); conditions: SAM-TIR HEK293T lysate NADase, at 1 µM, stronger effect = higher value
# [7] = target: Mitogen-activated protein kinase 7 (Homo sapiens) (UniProt Q13164); experiment: Gal4-ERK5 driven luciferase induction – cell-based, HTS, primary screen (AID 1508626;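 active = luciferase signal above three times the same-plate solvent-only control wells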;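 note: luciferase driven by Gal4-ERK5 fusion binding five Gal4 sites before minimal TATA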); conditions: HeLa Gal4-ERK5 transactivation, 18 h, at 5 µM, stronger effect = higher value
# [8] = yeast 75Q aggregation reduction – 75Q-TubU reporter (AID 1593); conditions: Yeast 75Q polyglutamine aggregation reporter
# [9] = restoration of touch response, mutant HTT neurons – whole organism, C. elegans mechanosensory neurons, N-terminal huntingtin (AID 1599); conditions: C. elegans polyQ-huntingtin mechanosensory neurons, stronger effect = higher value
# [10] = glutamate transport activators, MN-1 cells, MN-1 cell line (AID 1612); conditions: MN-1 motor neuron cells, stronger effect = higher value;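 note: tested at 1 µM final; 0% = mean of DMSO vehicle wells on each plate; positive means more glutamate uptake than control and negative means less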
# [11] = GFP-Q80 aggregate reduction, neuronal-like cells, cell-based, NGF-treated PC12, GFPQ80 (AID 1614); conditions: PC12 NGF-treated GFP-polyQ80 inclusion reduction;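 note: lower means fewer inclusions and 0 means no inclusions at all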
# [12] = 75Q-TubH aggregate inhibition, S. cerevisiae, yeast (AID 1616); conditions: S. cerevisiae 75Q-TubH polyglutamine aggregation suppression; stronger effect = higher value
# [13] = blockers of polyQ-driven CASP3 activation – cell-based (AID 1583); conditions: polyglutamine-induced caspase-3 activation, cell assay; stronger effect = higher value;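 tested at 10 µM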
# [14] = blockers of cytochrome c efflux from mitochondria – biochemical, purified mitochondria (AID 1603); conditions: stronger effect = lower value;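 note: mouse liver mitochondria challenged with calcium chloride; signal normalized to the plate average as 100%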
# [15] = polyglutamine aggregate formation blockers (AID 1604); conditions: polyglutamine-induced protein aggregation inhibition assay; stronger effect = higher value; tested at 2.5 µM
# [16] = selective SMN2 exon splicing luciferase activators – cell-based, SMN2/SMN1 luciferase reporters (AID 1598; call rule not given here); conditions: SMN2 vs SMN1 luciferase splicing reporter cells, at 10 µM; SMN1 luciferase ratio: measured here: SMN1 luciferase reporter average; SMN2 luciferase ratio: measured here: SMN2 luciferase reporter average, stronger effect = higher value; SMN2/SMN1 luciferase ratio: stronger effect = higher value
# [17] = galactose survival enhancers in mitochondrial complex I cybrids – cell-based, galactose medium, ATP luminescence, primary screen (AID 1645843;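 active = z-score of at least 1.8 in each of two replicates, scored against plate mean and spread of sample wells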;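 note: positive z means more ATP and so rescue of galactose-driven cybrid death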); conditions: complex I mutant cybrid cells, 72 h, stronger effect = higher value
# [18] = stronger effect = lower value, cell number ratio, induced over uninduced
# [19] = measured here: relative caspase fold change +Dox/-Dox
# [20] = measured here: total cells with miR-34 induction, stronger effect = lower value
# [21] = measured here: total cells without miR-34 induction
# NAD(+) hydrolase SARM1 (Homo sapiens), sequence (Q6SZW1 whole entry, looked up, the tested form may be a part): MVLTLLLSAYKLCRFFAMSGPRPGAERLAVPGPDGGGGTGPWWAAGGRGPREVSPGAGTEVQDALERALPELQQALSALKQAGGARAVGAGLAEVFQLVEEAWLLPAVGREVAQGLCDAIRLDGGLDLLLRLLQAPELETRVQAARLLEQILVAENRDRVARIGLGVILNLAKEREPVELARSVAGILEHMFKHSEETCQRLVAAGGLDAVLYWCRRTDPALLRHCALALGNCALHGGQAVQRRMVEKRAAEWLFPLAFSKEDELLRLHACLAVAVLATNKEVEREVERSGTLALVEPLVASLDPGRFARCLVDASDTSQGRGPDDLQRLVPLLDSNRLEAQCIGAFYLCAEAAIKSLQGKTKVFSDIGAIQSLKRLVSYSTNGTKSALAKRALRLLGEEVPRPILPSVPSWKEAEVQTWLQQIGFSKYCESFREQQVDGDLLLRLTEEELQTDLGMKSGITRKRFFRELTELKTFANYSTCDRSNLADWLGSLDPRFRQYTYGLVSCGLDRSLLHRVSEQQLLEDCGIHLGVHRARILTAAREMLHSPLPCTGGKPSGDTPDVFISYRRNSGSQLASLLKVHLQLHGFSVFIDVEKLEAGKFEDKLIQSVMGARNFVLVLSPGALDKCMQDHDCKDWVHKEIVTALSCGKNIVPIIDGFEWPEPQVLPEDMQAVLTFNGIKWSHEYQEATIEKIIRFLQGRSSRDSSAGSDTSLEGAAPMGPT
# Mitogen-activated protein kinase 7 (Homo sapiens), sequence (Q13164 whole entry, looked up, the tested form may be a part): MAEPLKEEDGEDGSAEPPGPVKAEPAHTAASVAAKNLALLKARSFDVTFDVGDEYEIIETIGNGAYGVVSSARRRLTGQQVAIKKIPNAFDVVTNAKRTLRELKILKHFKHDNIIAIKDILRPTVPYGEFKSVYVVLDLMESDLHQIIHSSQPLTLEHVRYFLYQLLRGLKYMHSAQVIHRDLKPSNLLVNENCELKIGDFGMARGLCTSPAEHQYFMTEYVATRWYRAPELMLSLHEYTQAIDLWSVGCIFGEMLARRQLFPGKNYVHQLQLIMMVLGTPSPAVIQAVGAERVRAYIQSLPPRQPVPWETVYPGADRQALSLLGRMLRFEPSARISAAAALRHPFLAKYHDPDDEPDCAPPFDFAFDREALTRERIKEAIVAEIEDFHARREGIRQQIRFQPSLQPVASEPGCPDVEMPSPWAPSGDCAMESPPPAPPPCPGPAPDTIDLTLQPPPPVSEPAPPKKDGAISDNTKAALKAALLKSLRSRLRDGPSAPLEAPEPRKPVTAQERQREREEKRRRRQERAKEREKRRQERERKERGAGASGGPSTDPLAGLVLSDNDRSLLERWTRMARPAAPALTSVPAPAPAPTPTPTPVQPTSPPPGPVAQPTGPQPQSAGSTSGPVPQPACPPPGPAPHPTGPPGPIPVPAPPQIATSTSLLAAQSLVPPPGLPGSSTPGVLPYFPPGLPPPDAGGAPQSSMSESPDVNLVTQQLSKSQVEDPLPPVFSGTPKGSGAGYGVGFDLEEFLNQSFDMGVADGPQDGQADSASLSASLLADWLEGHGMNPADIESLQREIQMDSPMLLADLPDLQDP
# ATP-dependent translocase ABCB1 (Homo sapiens), sequence (P08183 whole entry, looked up): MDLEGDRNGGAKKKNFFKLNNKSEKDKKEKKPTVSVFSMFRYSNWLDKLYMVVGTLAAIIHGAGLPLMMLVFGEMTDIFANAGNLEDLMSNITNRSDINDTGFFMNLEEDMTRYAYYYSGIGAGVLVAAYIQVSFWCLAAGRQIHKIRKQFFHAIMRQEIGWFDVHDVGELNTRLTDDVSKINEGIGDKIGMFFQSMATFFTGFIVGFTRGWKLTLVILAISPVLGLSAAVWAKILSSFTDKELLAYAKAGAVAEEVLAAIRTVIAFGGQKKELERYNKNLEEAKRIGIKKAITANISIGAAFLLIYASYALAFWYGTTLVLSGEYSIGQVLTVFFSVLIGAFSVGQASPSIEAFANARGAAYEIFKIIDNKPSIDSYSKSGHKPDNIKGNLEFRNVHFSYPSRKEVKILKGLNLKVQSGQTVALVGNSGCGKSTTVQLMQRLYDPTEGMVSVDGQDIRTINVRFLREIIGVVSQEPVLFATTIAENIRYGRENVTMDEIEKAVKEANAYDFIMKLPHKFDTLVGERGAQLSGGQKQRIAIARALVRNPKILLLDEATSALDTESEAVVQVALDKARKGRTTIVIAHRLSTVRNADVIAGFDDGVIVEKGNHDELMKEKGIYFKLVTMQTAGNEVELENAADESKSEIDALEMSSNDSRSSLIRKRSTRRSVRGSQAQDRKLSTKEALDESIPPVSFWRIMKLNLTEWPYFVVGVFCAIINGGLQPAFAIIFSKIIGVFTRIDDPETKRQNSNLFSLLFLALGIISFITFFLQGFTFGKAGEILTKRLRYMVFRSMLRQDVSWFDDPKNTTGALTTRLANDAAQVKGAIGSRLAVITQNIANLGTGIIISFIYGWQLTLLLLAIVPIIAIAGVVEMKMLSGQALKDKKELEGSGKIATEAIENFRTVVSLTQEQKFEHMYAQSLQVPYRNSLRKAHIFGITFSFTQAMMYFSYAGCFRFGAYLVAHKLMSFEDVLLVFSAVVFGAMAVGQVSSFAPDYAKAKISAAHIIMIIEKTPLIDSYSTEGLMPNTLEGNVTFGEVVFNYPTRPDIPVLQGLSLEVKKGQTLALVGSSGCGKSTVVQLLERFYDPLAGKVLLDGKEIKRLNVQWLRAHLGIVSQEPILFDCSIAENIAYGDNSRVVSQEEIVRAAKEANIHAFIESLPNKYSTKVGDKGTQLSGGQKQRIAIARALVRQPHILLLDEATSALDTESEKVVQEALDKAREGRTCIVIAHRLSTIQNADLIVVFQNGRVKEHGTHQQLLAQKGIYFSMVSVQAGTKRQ
smiles,measurement,setting,value
Cc1ccc([N+](=O)[O-])cc1S(=O)(=O)N(C)N=Cc1cnc2ccc(Br)cn12,liver cell % of control,[1],52.2% and 52.1% and 55.5%
same,parasite % of control,[1],4.51% (inactive) and 2.82% (inactive) and 2.1% (active)
same,fold change,[2]; [18],0.935 (inactive)
same,fold change,[2]; [19],0.896
same,cell count,[2]; [20],837
same,cell count,[2]; [21],896
same,z-score,"[3]; MELAS cybrid survival, CellTiter-Glo 48 h, stronger effect = higher value",-0.394 (inactive)
same,z-score,"[3]; Rieske KO mouse fibroblast survival, CellTiter-Glo 72 h",-2.82
C=C1CC[C@H](O)C/C1=C/C=C1\CCC[C@]2(C)[C@@H]([C@H](C)CCCC(C)C)CC[C@@H]12,fluorescence slope change,[4],59.6% (active)
same,parasite load remaining,[5],130% (inactive)
same,viability,[5],106%
same,fold change,[2]; [18],0.889 (inactive)
same,fold change,[2]; [19],1.52
same,cell count,[2]; [20],8940
same,cell count,[2]; [21],10100
same,remaining NAD,[6],10 nM (inactive)
same,luciferase signal,[7],48 AU (inactive)
CN1C2CC[C@H]1CC(OC(=O)C(O)c1ccccc1)C2 (stereo not given in full),score,[8],1.13
same,rescue above control,[9],-4.02
same,glutamate uptake change,[10],-10.2%
same,inclusion score,[11],2
same,aggregation suppression score,[12],1.37
same,fold change,[2]; [18],0.844 (inactive)
same,fold change,[2]; [19],1.44
same,cell count,[2]; [20],10300
same,cell count,[2]; [21],12200
CC1(C)S[C@@H]2[C@H](NC(=O)[C@@H](N)c3ccc(O)cc3)C(=O)N2[C@H]1C(=O)O,inhibition,[13],1.98%
same,score,[8],1.39
same,rescue above control,[9],1.27
same,cytochrome c release ratio,[14],1.03
same,inhibition of aggregation,[15],54.5%
same,glutamate uptake change,[10],1.23%
same,inclusion score,[11],2
same,aggregation suppression score,[12],1.15
same,parasite load remaining,[5],98.1% (inactive) and 66.2% (inactive)
same,viability,[5],75% and 90.3%
same,fold change,[2]; [18],0.918 (inactive)
same,fold change,[2]; [19],1.48
same,cell count,[2]; [20],11000
same,cell count,[2]; [21],12000
O[N+]1=CC=CCC1=S.On1ccccc1=S.[Zn],score,[8],0.07
same,SMN1 luciferase ratio,[16],0.04
same,SMN2/SMN1 luciferase ratio,[16],1.77 (active)
same,SMN2 luciferase ratio,[16],0.08
same,rescue above control,[9],16
same,cytochrome c release ratio,[14],1.27
same,inhibition of aggregation,[15],0%
same,glutamate uptake change,[10],-74.2%
same,aggregation suppression score,[12],-0.0147
same,parasite load remaining,[5],-0.27% (inactive) and -0.08% (inactive)
same,viability,[5],2.62% and 0%
same,fold change,[2]; [18],0.416 (active)
same,fold change,[2]; [19],2.93
same,cell count,[2]; [20],79
same,cell count,[2]; [21],190
COC1OC2O[C@@]3(C)CCC4C(C)CCC(C1C)[C@@]24OO3 (stereo not given in full),fold change,[2]; [18],0.961 (inactive)
same,fold change,[2]; [19],0.771
same,cell count,[2]; [20],9270
same,cell count,[2]; [21],9650
same,z-score,[17],-0.035 (inactive)
COC1C=CO[C@@]2(C)Oc3c(C)c(O)c4c(O)c(c5c(nc6cc(C)ccn65)c4c3C2=O)NC(=O)C(C)=CC=CC(C)C(O)C(C)C(O)C(C)C(OC(C)=O)C1C (stereo not given in full),fold change,[2]; [18],0.986 (inactive)
same,fold change,[2]; [19],1.96
same,cell count,[2]; [20],9910
same,cell count,[2]; [21],10000
same,z-score,[17],1.96 (active)
COc1ccc2c3c1OC1CC(O)C=C[C@@]31CCN(C)C2 (stereo not given in full),fold change,[2]; [18],0.977 (inactive)
same,fold change,[2]; [19],1.4
same,cell count,[2]; [20],9660
same,cell count,[2]; [21],9890
same,z-score,[17],0.92 (inactive)
C[C@]12CC(O)C3C(CCC4=CC(=O)CC[C@@]43C)C1CCC2C(=O)CO (stereo not given in full),fold change,[2]; [18],0.859 (inactive)
same,fold change,[2]; [19],2.3
same,cell count,[2]; [20],7080
same,cell count,[2]; [21],8240
same,z-score,[17],0.21 (inactive)
CC(=O)OC1CC2CCC3C(CC[C@@]4(C)C3CC([N+]3(C)CCCCC3)C4OC(C)=O)[C@@]2(C)CC1N1CCCCC1 (stereo not given in full),fold change,[2]; [18],0.934 (inactive)
same,fold change,[2]; [19],1.76
same,cell count,[2]; [20],9160
same,cell count,[2]; [21],9800
same,z-score,[17],0.43 (inactive)
CC1CC2C3CCC4=CC(=O)C=C[C@]4(C)[C@@]3(F)C(O)C[C@]2(C)C1C(=O)CO (stereo not given in full),fold change,[2]; [18],0.805 (inactive)
same,fold change,[2]; [19],1.08
same,cell count,[2]; [20],6880
same,cell count,[2]; [21],8550
same,z-score,[17],1.76 (inactive)
CNC(=O)[C@H]1O[C@@H](n2cnc3c(NCc4ccc(I)cc4)nc(Cl)nc32)[C@H](O)[C@@H]1O,fold change,[2]; [18],1.02 (inactive)
same,fold change,[2]; [19],1.05
same,cell count,[2]; [20],5610
same,cell count,[2]; [21],5510
same,z-score,[17],1.29 (inactive)
O=c1cnn(C2OC(CO)C(O)C2O)c(=O)[nH]1 (stereo not given),fold change,[2]; [18],1.77 (inactive)
same,fold change,[2]; [19],0.641
same,cell count,[2]; [20],1880
same,cell count,[2]; [21],1060
same,z-score,[17],-0.74 (inactive)
NC(C(=O)NC1C(=O)N2C(C(=O)O)=C(CSc3cn[nH]n3)CSC12)c1ccc(O)cc1 (stereo not given) (tested in a mixture with another compound),fold change,[2]; [18],0.899 (inactive)
same,fold change,[2]; [19],1.68
same,cell count,[2]; [20],9710
same,cell count,[2]; [21],10800
same,z-score,[17],0.555 (inactive)
CCC1OC(=O)C(C)C(=O)C(C)C(OC2OC(C)CC(N(C)C)C2O)[C@](C)(OC)CC(C)C(=O)C(C)C2N(CCCCn3cnc(-c4cccnc4)c3)C(=O)O[C@]12C (stereo not given in full),fold change,[2]; [18],0.904 (inactive)
same,fold change,[2]; [19],0.557
same,cell count,[2]; [20],7630
same,cell count,[2]; [21],8440
same,z-score,[17],0 (inactive)
CCN1CCCC1CNC(=O)c1c(O)c(Cl)cc(Cl)c1OC (stereo not given),fold change,[2]; [18],1.02 (inactive)
same,fold change,[2]; [19],1.39
same,cell count,[2]; [20],9680
same,cell count,[2]; [21],9480
same,z-score,[17],0.65 (inactive)
CC(C)(C)C(O)C=Cc1ccc2c(c1)OCO2 (stereo not given),fold change,[2]; [18],1.46 (inactive)
same,fold change,[2]; [19],0.768
same,cell count,[2]; [20],8470
same,cell count,[2]; [21],5780
same,z-score,[17],-0.12 (inactive)
CC1COc2c(C3(N)CC3)c(F)cc3c(=O)c(C(=O)O)cn1c23 (stereo not given),fold change,[2]; [18],0.951 (inactive)
same,fold change,[2]; [19],1.6
same,cell count,[2]; [20],9830
same,cell count,[2]; [21],10300
same,z-score,[17],0.395 (inactive)
COC1C(OC(C)=O)CC(=O)OC(C)CC=CC=CC(O)C(C)CC(CC=O)C1OC1OC(C)C(OC2C[C@@](C)(OC(=O)CC(C)C)C(O)C(C)O2)C(N(C)C)C1O (stereo not given in full),fold change,[2]; [18],1.04 (inactive)
same,fold change,[2]; [19],1.51
same,cell count,[2]; [20],9630
same,cell count,[2]; [21],9280
same,z-score,[17],-1.59 (inactive)
CCC(=O)O[C@]1(C(=O)SCF)C(C)CC2C3CC(F)C4=CC(=O)C=C[C@]4(C)[C@@]3(F)C(O)C[C@@]21C (stereo not given in full),fold change,[2]; [18],0.897 (inactive)
same,fold change,[2]; [19],1.65
same,cell count,[2]; [20],6980
same,cell count,[2]; [21],7780
same,z-score,[17],1.79 (inactive)
O=C(OC1CC2CC3CC(C1)N2CC3=O)c1c[nH]c2ccccc12 (stereo not given),fold change,[2]; [18],0.871 (inactive)
same,fold change,[2]; [19],2.24
same,cell count,[2]; [20],8970
same,cell count,[2]; [21],10300
same,z-score,[17],0.88 (inactive)
CC1CN(CCCn2c3ccccc3c3ccccc32)CC(C)N1 (stereo not given),fold change,[2]; [18],0.806 (inactive)
same,fold change,[2]; [19],1.22
same,cell count,[2]; [20],6730
same,cell count,[2]; [21],8340
same,z-score,[17],-1.61 (inactive)
CN1C(=O)CCC1c1cccnc1 (stereo not given),fold change,[2]; [18],0.988 (inactive)
same,fold change,[2]; [19],2.52
same,cell count,[2]; [20],9830
same,cell count,[2]; [21],9950
same,z-score,[17],0.965 (inactive)
CC[C@]1(O)CC2CN(CCc3c([nH]c4ccccc34)[C@@](C(=O)OC)(c3cc4c(cc3OC)N(C)C3[C@@](O)(C(N)=O)C(O)[C@]5(CC)C=CCN6CC[C@]43C65)C2)C1 (stereo not given in full),fold change,[2]; [18],0.722 (inactive)
same,fold change,[2]; [19],1.09
same,cell count,[2]; [20],1070
same,cell count,[2]; [21],1480
same,z-score,[17],-1.19 (inactive)
C=CCc1ccccc1OCC(O)CN[C@]1(C)CCC[C@H](C(C)(C)NC(=O)CBr)C1 (stereo not given in full),fold change,[2]; [18],0.814 (inactive)
same,fold change,[2]; [19],1.93
same,cell count,[2]; [20],70
same,cell count,[2]; [21],86
same,z-score,[17],-1.52 (inactive)
